We go through twelve molecules from PubChem BioAssay.

Experiment [1] can be described thus: resazurin metabolic signal in HepG2 cells – cell-based, resazurin fluorescence, 24 h, PK04 Diversity Set, profiling panel (AID 1172). Also: test concentration not given here. The settings on record: HepG2 viability, higher = more signal. (Alamar Blue is a resazurin reagent that responds to reducing activity.)
Experiment [2] in a line: budding yeast growth changes without added modifier – OD600, strain BY4716, 24 h, basal condition, primary screen (AID 1173). The following applies: S. cerevisiae BY4716 growth, OD600, 24 h; higher = more signal, called active from +8 up or from −8 down.
Experiment [3] can be described thus: viability profiling in MM1S myeloma cells – cell-based, resazurin fluorescence, basal, 24 h, PK04 Diversity Set, profiling panel (AID 1174).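 Also: MM1S multiple myeloma cell line; test concentration not given here.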 The settings on record: higher = more signal, called active from +8 up or from −8 down.
Experiment [4] concerns the target Dihydroorotate dehydrogenase (quinone), mitochondrial (Plasmodium falciparum (isolate 3D7)) (UniProt Q08210). In words: inhibition of P. falciparum DHODH – biochemical, C-terminal His tag, absorbance 600 nm, primary screen (AID 1175).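 Also: recombinant parasite enzyme with a five histidine tag at its C terminus; test concentration not given here.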 The settings on record: PfDHODH enzyme, DCIP absorbance 600 nm; higher = more signal, called active from +8 up or from −8 down.
Experiment [5] can be described thus: inhibition of PAO1 biofilm formation – strain PAO1, LB-PBS medium, absorbance 600 nm, primary screen (AID 1176). Also: test concentration not given here. The following applies: P. aeruginosa PAO1 growth/biofilm, A600, 12 h; higher = more signal.
A short description of experiment [6]: growth modulation of vineyard yeast isolate – strain RM11-1a, OD600, basal, 24 h, primary screen (AID 1177).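 Also: cultures grown under basal conditions with no added stressor; test concentration not given here.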 The following applies: S. cerevisiae RM11-1a growth, OD600, 24 h; higher = more signal, called active from +8 up or from −8 down.
Experiment [7] is described as follows: growth of efflux-deficient E. coli DRC39 – strain DRC39, OD650, 24 h, E. coli filamentation inducers, primary screen (AID 1178).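 Also: growth measured as culture turbidity by optical density at 650 nm; test concentration not given here.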 The following applies: E. coli DRC39 acrAB, higher = more signal, called active from +8 up or from −8 down.
Experiment [8] can be described thus: growth of efflux-deficient E. coli DRC39 – strain DRC39, OD650, 48 h, E. coli filamentation inducers, primary screen (AID 1179).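 Also: screen aims at cell division blockers that make cells filament.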 The settings on record: E. coli DRC39 delta-acrAB growth, higher = more signal, called active from +8 up or from −8 down.
A short description of experiment [9]: viability profiling in RPMI8226 myeloma cells – cell-based, resazurin fluorescence, basal, 24 h, PK04 Diversity Set, profiling panel (AID 1180).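 Also: RPMI8826 multiple myeloma cell line at 5000 cells per well; test concentration not given here.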 The following applies: higher = more signal.
For experiment [10], the target named is E3 ubiquitin-protein ligase XIAP (Homo sapiens) (UniProt P98170). The experiment is described as follows: small molecules binding XIAP protein – biophysical, small-molecule microarray, fluorescence 635 nm, primary screen (AID 1181).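 Also: score merges 667 nm emission and signal to noise over triplicate slides.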 The following applies: higher = more signal.
E3 ubiquitin-protein ligase XIAP (Homo sapiens), sequence (P98170 whole entry, looked up): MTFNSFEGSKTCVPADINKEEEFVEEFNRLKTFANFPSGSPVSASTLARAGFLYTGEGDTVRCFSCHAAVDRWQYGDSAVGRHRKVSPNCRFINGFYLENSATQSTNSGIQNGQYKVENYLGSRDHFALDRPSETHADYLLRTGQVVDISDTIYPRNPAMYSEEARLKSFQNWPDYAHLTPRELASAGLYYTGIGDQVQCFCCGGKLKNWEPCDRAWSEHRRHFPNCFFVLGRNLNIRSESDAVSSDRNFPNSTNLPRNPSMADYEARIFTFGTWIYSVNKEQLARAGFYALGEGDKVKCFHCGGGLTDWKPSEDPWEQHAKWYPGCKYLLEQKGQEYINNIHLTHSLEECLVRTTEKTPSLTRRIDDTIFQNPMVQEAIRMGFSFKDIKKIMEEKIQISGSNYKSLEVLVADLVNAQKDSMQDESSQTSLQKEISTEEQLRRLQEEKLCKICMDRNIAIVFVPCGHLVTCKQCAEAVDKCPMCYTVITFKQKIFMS

Activity calls are given as the source filed them. Unless noted, no rule for the calls is given here.

Dihydroorotate dehydrogenase (quinone), mitochondrial (Plasmodium falciparum (isolate 3D7)), sequence (Q08210 whole entry, looked up): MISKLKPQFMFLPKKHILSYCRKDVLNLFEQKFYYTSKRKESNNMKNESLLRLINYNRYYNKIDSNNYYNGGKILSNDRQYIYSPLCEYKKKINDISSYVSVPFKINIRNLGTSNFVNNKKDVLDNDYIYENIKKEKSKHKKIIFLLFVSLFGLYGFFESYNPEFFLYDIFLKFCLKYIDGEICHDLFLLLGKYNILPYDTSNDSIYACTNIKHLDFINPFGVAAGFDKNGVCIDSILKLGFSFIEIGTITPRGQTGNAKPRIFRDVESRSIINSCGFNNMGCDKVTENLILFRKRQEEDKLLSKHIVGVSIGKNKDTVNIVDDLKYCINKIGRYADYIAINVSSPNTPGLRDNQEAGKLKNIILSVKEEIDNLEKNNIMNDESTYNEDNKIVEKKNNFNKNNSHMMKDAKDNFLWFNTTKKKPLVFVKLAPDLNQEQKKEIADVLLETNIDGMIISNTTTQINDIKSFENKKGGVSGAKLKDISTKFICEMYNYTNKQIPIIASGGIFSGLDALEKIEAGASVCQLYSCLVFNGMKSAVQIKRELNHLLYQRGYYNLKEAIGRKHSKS

As to `COCCn1c(C(=O)N(C)C)cc2c1C[C@H]1CN(C(=O)c3ccccc3)[C@@](Cc3ccc(F)cc3)(C(=O)OC)[C@@H]21`, the z-score in experiment [1] is -0.473; in experiment [2], 0.717 (inactive); in experiment [3] it was -0.665 (inactive); in experiment [5], 0.535 (inactive); in [6], 1.02 (inactive); in experiment [7], 0.0751 (inactive). The z-score was 0.223 (inactive) in experiment [8] and -0.38 in experiment [9]. Moreover, the composite z-score in experiment [4] was -0.0005 (inactive); in experiment [10] it was 0.0447.
In the case of `O=C1O[C@@H](c2ccccc2)[C@@H](c2ccccc2)N2[C@@H](c3ccc(O)cc3)[C@]3(C(=O)Nc4ccc(C#CCCO)cc43)[C@@H](C(=O)O)[C@H]12`, the z-score in experiment [1] is 0.259; in experiment [2], -1.01 (inactive); in experiment [3], 0.519 (inactive); in experiment [5], 0.201 (inactive); in [6] it was -0.261 (inactive); in experiment [7], 0.151 (inactive). Moreover, the z-score in experiment [8] was 0.67 (inactive); in experiment [9], 0.545. For the same molecule, the composite z-score in experiment [4] is -2.07 (inactive); in [10] it was 0.511.
On to `COC(=O)[C@@]1(Cc2ccccc2)[C@H]2c3cc(C(=O)N(C)C)n(Cc4cc(F)c(F)c(F)c4)c3C[C@H]2CN1C(=O)c1ccccc1`, for which the z-score was 0.0126 in experiment [1]; 0.989 (inactive) in [2]; -0.402 (inactive) in experiment [3]; -0.0019 (inactive) in experiment [5]; 0.968 (inactive) in [6]; 0.194 (inactive) in experiment [7]. Also, the z-score was 0.322 (inactive) in experiment [8] and -0.963 in [9]. Moreover, the composite z-score in experiment [4] was -0.258 (inactive); in experiment [10] it was 0.272.
With `O=C1C2C=CC(C(O)CCc3ccccc3)N(Nc3ccccc3)C2C(=O)N1c1ccccc1` (stereo not given), the z-score is -0.999 in experiment [1]; -0.287 (inactive) in [2]; -1.81 (inactive) in experiment [3]; 1.12 (inactive) in experiment [5]; 0.361 (inactive) in experiment [6]; -0.97 (inactive) in experiment [7]. Moreover, the z-score in experiment [8] is -1.18 (inactive); in [9], -1.67. For the same molecule, the composite z-score was 0.228 (inactive) in experiment [4] and -0.16 in [10].
As for `C=C(C(=O)CC[C@@H](OC(=O)c1cccnc1)c1ccc(CO)o1)C(C)C`, the z-score was 0.158 in [1]; -0.708 (inactive) in experiment [2]; 0.285 (inactive) in experiment [3]; 0.437 (inactive) in experiment [5]; 0.113 (inactive) in [6]; -0.391 (inactive) in experiment [7]. For the same molecule, the z-score in experiment [8] was -0.562 (inactive); in [9], 0.594. Besides, the composite z-score in experiment [4] is -0.0661 (inactive); in experiment [10], 0.396.
For the molecule `C=C[C@H](C)[C@H](OC(=O)Nc1ccc(OC)cc1)c1ccc(O)c2ccccc12`, the z-score was -0.475 in experiment [1]; -18.5 (active) in experiment [2]; -2.68 (inactive) in [3]; 0.908 (inactive) in [5]; -17 (active) in experiment [6]; 0.405 (inactive) in experiment [7]. Besides, the z-score in experiment [8] is -0.0111 (inactive); in experiment [9] it was -2.21. Further, the composite z-score was -1.79 (inactive) in experiment [4] and -0.003 in experiment [10].
`Cc1ccc(S[C@]2(C(=O)NCC(F)(F)F)CC(=O)N(C3Cc4ccccc4C3)[C@@H]2c2ccc(CO)cc2I)cc1`: the z-score in [1] was 0.788; in experiment [2], -3.18 (inactive); in experiment [3], -2.74 (inactive); in experiment [5], 0.0898 (inactive); in experiment [6], -0.391 (inactive); in [7] it was 0.715 (inactive). Also, the z-score in experiment [8] is 0.503 (inactive); in experiment [9], -1.32. Also, the composite z-score in experiment [4] was 0.427 (inactive); in experiment [10] it was 0.0499.
For the molecule `C=C(/C(=C/C[C@@H](OC(C)=O)c1ccc(CO)o1)c1cnc2ccccc2c1)C(C)C`, the z-score is -1.05 in experiment [1]; -0.177 (inactive) in experiment [2]; 0.0858 (inactive) in experiment [3]; 0.0721 (inactive) in experiment [5]; 0.27 (inactive) in experiment [6]; 0.99 (inactive) in experiment [7]. Besides, the z-score in experiment [8] was -0.0766 (inactive); in experiment [9], 0.0262. The composite z-score in experiment [4] was -8.23 (active); in experiment [10], 0.701.
In the case of `C=CCC(OC(C)=O)[C@@H]1[C@@H](N(Cc2ccc(-c3cccc(C(F)(F)F)c3)o2)C(=O)Cc2ccc(OC)cc2)c2cc(OCCCO)ccc2N1C(=O)Cc1ccc(OC)cc1` (stereo not given in full), the z-score in [1] is -0.0596; in experiment [2] it was -1.2 (inactive); in experiment [3], 1.08 (inactive); in [5] it was 0.125 (inactive); in experiment [6], -1.08 (inactive); in [7], 1.49 (inactive). Besides, the z-score in experiment [8] is 0.814 (inactive); in [9], 0.695. Also, the values for the composite z-score in [4] and in experiment [10] were -1.49 (inactive) and -0.0879, respectively.
Consider `CCCCN1CC=CC23O[C@@H]4/C=C\CCCOC(=O)C4[C@H]2C(=O)N(C(C)CO)[C@@H]3C1=O` (stereo not given in full), for which the z-score in experiment [1] was -0.901; in experiment [2] it was -0.138 (inactive); in experiment [3] it was 0.196 (inactive); in experiment [5] it was -0.857 (inactive); in experiment [6] it was 0.429 (inactive); in experiment [7], 0.742 (inactive). Moreover, the z-score in [8] was 0.738 (inactive); in [9], 0.442. In addition, the composite z-score was -0.415 (inactive) in experiment [4] and -0.157 in experiment [10].
Consider `CCOC(=O)C1=C[C@@H](C(C)(C)C)N(S(=O)(=O)c2ccc(C)cc2)[C@H]1c1ccc(Cl)c(Cl)c1`, for which the z-score in experiment [1] was -0.331; in experiment [2], 1.63 (inactive); in experiment [3], -1.01 (inactive); in experiment [5], 0.546 (inactive); in [6] it was 1.26 (inactive); in experiment [7], -0.723 (inactive). The z-score in experiment [8] is -0.398 (inactive); in experiment [9] it was -2.92. Moreover, the composite z-score in experiment [4] was 0.89 (inactive); in experiment [10], -0.0351.
As to `COc1ccc(C#Cc2ccc3c(c2)[C@]2(C(=O)N3)[C@H](C(=O)N3CCN(c4ncccn4)CC3)[C@H]3C(=O)O[C@H](c4ccccc4)[C@H](c4ccccc4)N3[C@@H]2c2ccc(O)cc2)cc1`, the z-score in experiment [1] is -0.795; in [2], 0.21 (inactive); in [3] it was 0.0492 (inactive); in experiment [5], 0.999 (inactive); in experiment [6] it was 0.881 (inactive); in [7], -0.423 (inactive). Also, the values for the z-score in experiment [8] and in experiment [9] were 0.182 (inactive) and 0.225, respectively. Further, the composite z-score is -3.34 (inactive) in [4] and -0.0149 in experiment [10].
